For seven compounds, Potency and outcome results are on record in PubChem BioAssay (Tox21).

Assay [1] in a line: qHTS assay to identify small molecule agonists of the estrogen receptor alpha (ER-alpha) signaling pathway in the presence of an antagonist - cell viability counter screen (AID 1259386).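 Further: series mostly up to about 92 µM; cells exposed to compounds for 22 h at 37 °C before the viability read; nearly all actives have a fitted effect of over 30% in size.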 Put shortly: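 Cells are starved of estrogens for 5 days in charcoal-stripped serum, seeded for 24hr and co-treated with ICI-182,780 (10.0nM final) and test compounds. After 22hr at 37C, viability is read as CellTiter-Fluor fluorescence.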

The target in assay [2] is Progesterone receptor (Homo sapiens) (UniProt P06401). The assay can be described thus: qHTS assay to identify small molecule agonists of the progesterone receptor (PR) signaling pathway (AID 1346784; calls by dose curve; further: nearly all actives have a fitted effect of over 30% in size). Put shortly: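 Cells (PR-UAS-bla HEK 293T, GripTite) were plated in assay medium containing 2% charcoal-stripped FBS and incubated 6 hr. Test compounds in DMSO were added for 16 hr at 37C. FRET substrate was then loaded for 2 hr at room temperature before fluorescence reading.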
Chain of Progesterone receptor (Homo sapiens) (P06401 whole entry, looked up): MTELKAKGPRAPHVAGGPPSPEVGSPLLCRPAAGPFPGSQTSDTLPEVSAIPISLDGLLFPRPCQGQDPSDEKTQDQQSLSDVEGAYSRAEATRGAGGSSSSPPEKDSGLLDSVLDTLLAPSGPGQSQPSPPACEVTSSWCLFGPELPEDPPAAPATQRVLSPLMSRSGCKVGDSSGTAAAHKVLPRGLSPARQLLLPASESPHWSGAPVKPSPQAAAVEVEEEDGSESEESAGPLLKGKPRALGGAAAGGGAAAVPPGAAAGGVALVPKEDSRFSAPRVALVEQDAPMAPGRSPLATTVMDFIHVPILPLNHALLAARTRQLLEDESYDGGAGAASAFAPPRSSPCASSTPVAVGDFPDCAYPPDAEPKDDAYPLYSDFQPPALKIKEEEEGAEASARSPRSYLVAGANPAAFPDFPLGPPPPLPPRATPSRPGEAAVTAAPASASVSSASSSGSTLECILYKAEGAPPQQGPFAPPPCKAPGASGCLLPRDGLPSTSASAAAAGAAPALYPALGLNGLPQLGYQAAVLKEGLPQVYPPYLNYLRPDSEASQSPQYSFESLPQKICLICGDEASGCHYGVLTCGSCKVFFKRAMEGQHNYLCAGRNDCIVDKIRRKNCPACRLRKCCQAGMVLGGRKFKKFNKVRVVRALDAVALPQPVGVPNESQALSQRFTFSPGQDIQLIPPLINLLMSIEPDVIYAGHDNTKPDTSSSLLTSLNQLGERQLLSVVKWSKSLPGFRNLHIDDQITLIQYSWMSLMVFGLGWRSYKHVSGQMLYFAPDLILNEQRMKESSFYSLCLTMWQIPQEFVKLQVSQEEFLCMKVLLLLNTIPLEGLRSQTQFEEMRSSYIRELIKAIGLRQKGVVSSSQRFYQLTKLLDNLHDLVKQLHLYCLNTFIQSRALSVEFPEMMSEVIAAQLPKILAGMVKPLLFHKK
On the technique in general: Quantitative high-throughput screening tests each substance at several concentrations.

Assay [3] has the same target. The assay can be described thus: qHTS assay to identify small molecule antagonists of the progesterone receptor (PR) signaling pathway (AID 1346795; active means well fitted inhibition curve with a large enough effect in the signal ratio in the repeat runs, not every such curve was filed as active; the % refers to the signal ratio). In a few lines: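 Antagonist mode: compounds tested against 1 nM (final) promegestone stimulation in HEK293T cells expressing PR-UAS-bla reporter, 16 hr at 37C, 5% CO2; beta-lactamase activity detected via B/G FRET substrate after 2 hr at room temperature.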

Assay [4] is described as follows: qHTS assay to identify small molecule antagonists of the progesterone receptor (PR) signaling pathway - cell viability counter screen (AID 1346798). Further: series mostly up to about 92 µM; nearly all actives have a fitted effect of over 50% in size. Put shortly: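 Counter screen for cytotoxicity: viability of PR-UAS-bla HEK293T cells was measured with CellTiter-Glo luminescence following 16 hr compound exposure in the presence of R5020.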
The nature of assay [5]: qHTS assay to identify small molecule agonists of the progesterone receptor (PR) signaling pathway - cell viability counter screen (AID 1346799; calls by dose curve; further: nearly all actives have a fitted effect of over 45% in size). Put shortly: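 Cells (PR-UAS-bla HEK293T) are plated at 3,000/well in 2% charcoal-stripped FBS medium, rested 6 hr, dosed and incubated 16 hr at 37C. CellTiter-Glo is then added and luminescence measured after 30 min at room temperature.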

The nature of assay [6]: qHTS assay to identify small molecule antagonists of the TGF-beta/Smad signaling pathway - cell viability counter screen (AID 1346824). Further: nearly all actives have a fitted effect of over 50% in size. Put shortly: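 SBE-bla HEK 293T cells, incubated overnight, then compound plus 0.25 ng/mL TGF-beta1 (stock added) for 5 hr at 37 C. Viability was read in the same wells by CellTiter-Glo luminescence after 30 min at room temperature.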
Assay [7] is described as follows: qHTS assay to identify small molecule agonists of the TGF-beta/Smad signaling pathway - cell viability counter screen (AID 1346829). Further: top concentration of the series differs between compounds; nearly all actives have a fitted effect of over 45% in size. In a few lines:
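Tox21 qHTS format: SBE-bla HEK 293T cells treated with DMSO-dissolved compounds for 5 hr; CellTiter-Glo luminescence after 30 min at room temperature.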

Assay [8] is described as follows: qHTS assay to identify small molecule agonists of the TGF-beta/Smad signaling pathway (AID 1346859; active means well fitted activation curve with a large enough effect in the signal ratio in the repeat runs, not every such curve was filed as active; the % refers to the signal ratio; further: series mostly up to about 77 µM). In a few lines: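 Reporter line: HEK 293T with stably integrated SBE-controlled beta-lactamase. Compound exposure lasts 5 hr at 37 C and 5% CO2; substrate loading follows for 2 hr at room temperature, with emission read at 460 and 530 nm.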
In assay [9] the target is Thyrotropin-releasing hormone receptor (Homo sapiens) (UniProt P34981). The assay can be described thus: qHTS assay to identify small molecule antagonists of the thyrotropin-releasing hormone receptor (TRHR) signaling pathway (AID 1346877; active means well fitted inhibition curve with a large enough effect in the repeat runs, not every such curve was filed as active; further: potency means the concentration at half of the fitted maximal effect). Put shortly:
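Cells (TRHR-HEK293) are plated and kept 18 h at 37 °C/5% CO2. A calcium-sensitive dye is added for 2 h, compound follows for 5 min at room temperature, and TRH is then given at 1 nM final.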

For assay [10] the target is unchanged. The assay can be described thus: qHTS assay to identify small molecule agonists of the thyrotropin-releasing hormone receptor (TRHR) signaling pathway (AID 1346891; calls by dose curve;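 further: HEK293 cells expressing TRHR with calcium dye readout; series mostly up to about 58 µM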). Put shortly: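 Cells: TRHR-Hek293, seeded and incubated 18 h. Dye loading: 2 h at 37 °C. Compound added from DMSO stock by pin tool. Read-out: kinetic calcium fluorescence over 3 min.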
Assay [11] in a line: Human pregnane X receptor (PXR) small molecule agonists, qHTS cell viability counter screen (AID 1346977). Further: nearly all actives have a fitted effect of over 50% in size. Put shortly:
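Cytotoxicity counter screen run in the same wells as the PXR luciferase assay, using PXR-Luc HepG2 cells in charcoal-stripped serum medium. Viability: CellTiter-Fluor fluorescence after 24hr compound treatment.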

The nature of assay [12]: Caspase-3/7 induction in HepG2 cells by small molecules, qHTS assay (AID 1346978). Further: nearly all actives have a fitted effect of over 15% in size. Put shortly:
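Wild-type HepG2 cells, 2,000/well, settled 5 hr at 37 C and 5% CO2, then compound-treated for 17 hr; caspase-3/7 activity read by luminescent Caspase-Glo 3/7 after 30 min at room temperature.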

Assay [13] is described as follows: Caspase-3/7 induction in CHO-K1 cells by small molecules, qHTS cell viability counter screen (AID 1346979). Further: nearly all actives have a fitted effect of over 35% in size. Further: potency means the concentration at half of the fitted maximal effect. Put shortly:
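Cytotoxicity counter screen run in parallel with the caspase-3/7 assay: CHO-K1 cells, 16hr compound treatment at 37C, then CellTiter-Fluor for 1hr before fluorescence reading.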

Assay [14] is described as follows: Caspase-3/7 induction in CHO-K1 cells by small molecules, qHTS assay (AID 1346980). Further: nearly all actives have a fitted effect of over 15% in size. Put shortly: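 Wild-type CHO-K1 cells exposed to compounds for 17hr at 37 C, 5% CO2. Caspase-3/7 activity then measured by Caspase-Glo 3/7 luminescence after 30min at room temperature.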
The nature of assay [15]: Caspase-3/7 induction in HepG2 cells by small molecules, qHTS cell viability counter screen (AID 1346981). Further: series mostly up to about 92 µM; nearly all actives have a fitted effect of over 30% in size. In a few lines:
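Steps: seed 2,000 HepG2 cells per well; incubate 5 hr at 37 C; pin-add compounds in DMSO; incubate 16 hr; add CellTiter-Fluor; after 1 hr at 37 C and 5% CO2, read fluorescence.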

In assay [16] the target is Nuclear receptor subfamily 1 group I member 2 (Homo sapiens) (UniProt O75469). Description: Human pregnane X receptor (PXR) small molecule agonists, qHTS assay (AID 1346982). Further: nearly all actives have a fitted effect of over 35% in size. Further: potency means the concentration at half of the fitted maximal effect. Put shortly:
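Agonist mode qHTS: PXR-Luc HepG2 cells plated 5 hr before DMSO-dissolved compounds were pinned in, cultured 24 hr at 37 C, 5% CO2; ONE-Glo luminescence readout.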

In assay [17] the target is Cytochrome P450 2D6 (Homo sapiens) (UniProt P10635). Description: Cytochrome P450 Family 2 Subfamily D Member 6 (CYP2D6) small molecule antagonists: luciferase reporter qHTS assay (AID 1671196). Further: nearly all actives have a fitted effect of over 50% in size. Further: potency means the concentration at half of the fitted maximal effect. In a few lines:
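P450-Glo format: CYP2D6 converts a proluciferin substrate to luciferin in an NADPH-driven reaction lasting 1 h at room temperature. Light output, proportional to CYP2D6 activity, reflects interference by test chemicals.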
In general terms: In a reporter assay the amount or activity of a reporter protein is the signal.

Where “and” joins values, the source holds several entries; their conditions need not be identical. Equal entries are not always repeated. Inconclusive results are not listed. More than one record can exist for a structure, and the calls need not agree. Calls of active or inactive are those of the source. Unless noted, the call rests on the fitted dose curve; in most records, active means well fitted curve in the direction sought with a large enough effect in the repeat runs; inconclusive means weak or mixed curves; inactive means no such curve, though single readings can be large; an effect the other way counts as inactive or inconclusive.

Chain of Thyrotropin-releasing hormone receptor (Homo sapiens) (P34981 whole entry, looked up): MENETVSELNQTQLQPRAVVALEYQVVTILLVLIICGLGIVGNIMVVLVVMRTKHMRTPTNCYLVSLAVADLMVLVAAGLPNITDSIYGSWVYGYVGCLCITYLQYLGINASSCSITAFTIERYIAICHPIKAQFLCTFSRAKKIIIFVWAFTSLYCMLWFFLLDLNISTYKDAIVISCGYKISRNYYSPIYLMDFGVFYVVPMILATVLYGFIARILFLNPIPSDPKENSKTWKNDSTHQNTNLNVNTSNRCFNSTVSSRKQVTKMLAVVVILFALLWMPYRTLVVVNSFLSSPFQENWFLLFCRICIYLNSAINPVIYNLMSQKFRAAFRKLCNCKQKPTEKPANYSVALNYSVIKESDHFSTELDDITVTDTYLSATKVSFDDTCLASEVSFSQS
Chain of Nuclear receptor subfamily 1 group I member 2 (Homo sapiens) (O75469 whole entry, looked up): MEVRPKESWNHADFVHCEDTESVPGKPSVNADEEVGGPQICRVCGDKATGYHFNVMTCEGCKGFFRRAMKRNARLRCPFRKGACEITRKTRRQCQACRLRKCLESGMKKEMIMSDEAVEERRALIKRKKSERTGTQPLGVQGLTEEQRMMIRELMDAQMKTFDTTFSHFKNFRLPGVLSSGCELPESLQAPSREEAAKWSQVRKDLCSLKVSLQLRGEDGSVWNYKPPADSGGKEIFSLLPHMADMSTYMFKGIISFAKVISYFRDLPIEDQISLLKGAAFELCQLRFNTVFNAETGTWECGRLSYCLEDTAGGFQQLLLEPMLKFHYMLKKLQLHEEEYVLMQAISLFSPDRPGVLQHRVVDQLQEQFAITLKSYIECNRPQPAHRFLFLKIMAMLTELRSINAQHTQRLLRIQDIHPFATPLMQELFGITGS
Chain of Cytochrome P450 2D6 (Homo sapiens) (P10635 whole entry, looked up): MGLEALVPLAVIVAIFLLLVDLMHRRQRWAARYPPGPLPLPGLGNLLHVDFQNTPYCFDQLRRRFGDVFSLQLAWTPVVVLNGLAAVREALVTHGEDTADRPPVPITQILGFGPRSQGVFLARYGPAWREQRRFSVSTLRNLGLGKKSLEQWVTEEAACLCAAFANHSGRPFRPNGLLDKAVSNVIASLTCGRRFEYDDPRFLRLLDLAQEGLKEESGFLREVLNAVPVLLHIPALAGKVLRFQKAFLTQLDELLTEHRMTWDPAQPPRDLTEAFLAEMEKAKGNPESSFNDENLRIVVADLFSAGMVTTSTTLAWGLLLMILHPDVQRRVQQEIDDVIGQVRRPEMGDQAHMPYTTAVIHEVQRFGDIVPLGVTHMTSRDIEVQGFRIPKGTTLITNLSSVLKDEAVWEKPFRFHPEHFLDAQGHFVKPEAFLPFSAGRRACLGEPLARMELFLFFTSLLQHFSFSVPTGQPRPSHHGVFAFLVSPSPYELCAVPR

As for `COC(=O)c1ccccc1OC`, the Potency entry in assay [1], in assay [2], in assay [3], in [4], in assay [5] and in assay [6] was “inactive” throughout. Also, the Potency entry in assay [7], in [8], in [9], in [11], in assay [12] and in assay [13] was “inactive” throughout. Further, the Potency result in assay [14], in assay [15], in assay [16] and in [17] was “inactive” each time. Also, the call in assay [10] was inactive.
Take `O=C(O)c1ccc2cc(C(=O)O)ccc2c1`: the Potency result in [1], in assay [2], in [3], in [4], in assay [5] and in assay [6] was “inactive” in each case. The Potency entry in assay [7], in [8], in assay [9], in [11], in assay [12] and in assay [13] was “inactive” each time. Moreover, the Potency entry in assay [14], in [15], in [16] and in assay [17] was “inactive” throughout. In addition, in [10], the compound was called inactive.
On to `O=C1c2ccccc2C(=O)N1SC1CCCCC1`, for which the Potency entry in assay [1], in assay [2], in [3], in assay [4], in [5] and in assay [6] was “inactive” each time. In addition, the Potency result in assay [7], in assay [8], in assay [11], in assay [12], in assay [14] and in assay [15] was “inactive” in each case. The Potency result in assay [16] was “inactive”. In addition, the Potency was 30.1 µM (active) and inactive in [9]; 54.4 µM (active) and 43.3 µM (active) in assay [13]. Moreover, in [10], the compound was classed as inactive.
Turning to `CCCC(=O)OC(C)(C)Cc1ccccc1`, the Potency entry in assay [1], in assay [2], in assay [3], in assay [4], in [5] and in [6] was “inactive” in each case. Also, the Potency result in assay [7], in assay [8], in assay [9], in assay [11], in assay [12] and in assay [13] was “inactive” throughout. The Potency result in assay [14] is “inactive”. Besides, the call in [10] was inactive.
As for `CCCC[P+](C)(CCCC)CCCC`, the Potency entry in assay [1], in assay [2], in [3], in [4], in assay [5] and in assay [6] was “inactive” in each case. The Potency entry in assay [7], in [8], in assay [9], in [11], in [12] and in assay [13] was “inactive” in each case. In addition, the Potency entry in [14] and in assay [15] was “inactive” each time. The compound was classed as inactive in assay [10]. The Potency in assay [16] was 61.9 µM (active); in [17], 0.203 µM (active).
For `CC(CO)Oc1ccccc1` (stereo not given), the Potency entry in [1], in [2], in assay [3], in [4], in [5] and in assay [6] was “inactive” each time. In addition, the Potency entry in [7], in [8], in assay [9], in [11], in assay [12] and in assay [13] was “inactive” in each case. Moreover, the Potency result in assay [14], in assay [15] and in assay [16] was “inactive” in each case. In assay [10], the compound was called inactive. Further, the Potency in assay [17] is 41.2 µM (active).
`CCC(=O)C(=O)CC`: the Potency result in [1], in [2], in assay [3], in assay [4], in assay [5] and in assay [6] was “inactive” throughout. Moreover, the Potency result in [7], in assay [8], in [9], in assay [11], in assay [12] and in assay [13] was “inactive” each time. Besides, the Potency entry in [14], in assay [15] and in assay [17] was “inactive” each time. For the same compound, the compound was called inactive in assay [10]. In assay [16], the Potency was 18 µM (active).
